# According to the supplement of paper PMC8728848:
# About 410 targets per protein were measured; listed, in parts, are those with the strongest signals and a random draw of the rest.
# B1: HPA (Helix pomatia), Q2F1K8 (protein)
# chain: MQAFYSGLLLLCVVAFAAAQRVQSGKIDCGNDAGWAKVPSDDPGRDNTRELAKNITFASPYCRPPVVLLSITQLDVEQSQNLRVIARLYSVSPTGFKASCYTWHNTKVYSMSISWISIENY
# What was measured:
# Experiment in all cases: glycan array binding signal (z-score within array); higher = stronger binding
# Settings in all cases: glycan notation: IUPAC condensed, linker removed
# [1] = target: Fuc(a1-2)Gal(b1-3)GlcNAc(b1-3)[Gal(b1-4)[Fuc(a1-3)]GlcNAc(b1-6)]Gal(b1-4)Glc
# Summary of the method: (§1)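 The binding signal is a Z-score computed within each array. Data were drawn from 3228 arrays in the Consortium for Functional Glycomics database, restricted to those with a known protein sequence. Scores were averaged over arrays of the same protein sequence at different concentrations or buffers, and over linkers, and negative values can be taken as non-binding.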
# [2] = target: Fuc(a1-2)Gal(b1-3)[Fuc(a1-4)]GlcNAc(b1-2)Man(a1-3)[Fuc(a1-2)Gal(b1-3)[Fuc(a1-4)]GlcNAc(b1-2)Man(a1-6)]Man(b1-4)GlcNAc(b1-4)GlcNAc
# Summary of the method: as §1
# [3] = target: Fuc(a1-2)Gal(b1-4)[Fuc(a1-3)]GlcNAc
# Summary of the method: as §1
# Fuc(a1-2)GlcNAc = target: Fuc(a1-2)GlcNAc
# Summary of the method: as §1
# [4] = target: Fuc(a1-2)[Gal(a1-3)]Gal(b1-3)GalNAc
# Summary of the method: as §1
# [5] = target: Fuc(a1-2)[GalNAc(a1-3)]Gal(b1-4)GlcNAc(b1-2)Man(a1-3)[Fuc(a1-2)[GalNAc(a1-3)]Gal(b1-4)GlcNAc(b1-2)Man(a1-6)]Man(b1-4)GlcNAc(b1-4)GlcNAc
# Summary of the method: as §1
# [6] = target: Fuc(a1-2)[GalNAc(a1-3)]Gal(b1-4)GlcNAc(b1-3)Gal(b1-4)GlcNAc
# Summary of the method: as §1
# [7] = target: Fuc(a1-2)[GalNAc(a1-3)]Gal(b1-4)GlcNAc(b1-3)Gal(b1-4)GlcNAc(b1-3)Gal(b1-4)GlcNAc
# Summary of the method: as §1
# [8] = target: Fuc(a1-2)[GalNAc(a1-3)]Gal(b1-4)[Fuc(a1-3)]GlcNAc(b1-3)GalNAc
# Summary of the method: as §1
# [9] = target: Fuc(a1-2)[GalNAc(a1-4)]Gal(b1-4)GlcNAc
# Summary of the method: as §1
# [10] = target: Fuc(a1-3)[Gal(b1-4)]Glc6S
# Summary of the method: as §1
# [11] = target: Fuc(a1-3)[Gal(b1-4)]GlcNAc(b1-2)Man(a1-3)[Fuc(a1-3)[Gal(b1-4)]GlcNAc(b1-2)Man(a1-6)]Man(b1-4)GlcNAc(b1-4)GlcNAc
# Summary of the method: as §1
# [12] = target: Fuc(a1-3)[Gal(b1-4)]GlcNAc(b1-3)Gal(b1-4)[Fuc(a1-3)]GlcNAc
# Summary of the method: as §1
# [13] = target: Fuc(a1-3)[Gal(b1-4)]GlcNAc(b1-4)Gal(b1-4)[Fuc(a1-3)]GlcNAc(b1-4)Gal(b1-4)[Fuc(a1-3)]GlcNAc
# Summary of the method: as §1
# [14] = target: Fuc(a1-3)[Neu5Ac(a2-3)]Gal(b1-4)GlcNAc(b1-3)GalNAc
# Summary of the method: as §1
# Gal(a1-3)Gal(b1-3)GlcNAc = target: Gal(a1-3)Gal(b1-3)GlcNAc
# Summary of the method: as §1
# [15] = target: Gal(a1-3)Gal(b1-4)GlcNAc(b1-6)GalNAc
# Summary of the method: as §1
# Gal(a1-4)Gal(b1-4)GlcNAc = target: Gal(a1-4)Gal(b1-4)GlcNAc
# Summary of the method: as §1
# Gal(b1-2)Gal = target: Gal(b1-2)Gal
# Summary of the method: as §1
# Gal(b1-3)GalNAc(b1-3)Gal = target: Gal(b1-3)GalNAc(b1-3)Gal
# Summary of the method: as §1
# [16] = target: Gal(b1-3)GalNAc(b1-4)[Neu5Ac(a2-3)]Gal(b1-4)Glc
# Summary of the method: as §1
# Gal(b1-3)GlcNAc(b1-2)Man = target: Gal(b1-3)GlcNAc(b1-2)Man
# Summary of the method: as §1
# [17] = target: Gal(b1-3)GlcNAc(b1-3)Gal(b1-4)GlcNAc(b1-3)Gal(b1-4)GlcNAc(b1-2)[Gal(b1-3)GlcNAc(b1-3)Gal(b1-4)GlcNAc(b1-3)Gal(b1-4)GlcNAc(b1-6)]Man(a1-6)[Gal(b1-3)GlcNAc(b1-3)Gal(b1-4)GlcNAc(b1-3)Gal(b1-4)GlcNAc(b1-2)Man(a1-3)]Man(b1-4)GlcNAc(b1-4)[Fuc(a1-6)]GlcNAc
# Summary of the method: as §1
# [18] = target: Gal(b1-3)GlcNAc(b1-3)Gal(b1-4)GlcNAc(b1-6)[Gal(b1-3)GlcNAc(b1-3)]Gal(b1-4)Glc
# Summary of the method: as §1
# [19] = target: Gal(b1-3)GlcNAc(b1-6)[Gal(b1-3)]GalNAc
# Summary of the method: as §1
# [20] = target: Gal(b1-3)[Fuc(a1-4)]GlcNAc(b1-2)Man(a1-3)[Gal(b1-3)[Fuc(a1-4)]GlcNAc(b1-2)Man(a1-6)]Man(b1-4)GlcNAc(b1-4)GlcNAc
# Summary of the method: as §1
# [21] = target: Gal(b1-4)GlcNAc(b1-2)Man(a1-3)[GlcNAc(b1-4)][Gal(b1-4)GlcNAc(b1-2)Man(a1-6)]Man(b1-4)GlcNAc(b1-4)GlcNAc
# Summary of the method: as §1
# [22] = target: Gal(b1-4)GlcNAc(b1-3)Gal(b1-4)GlcNAc(b1-3)Gal(b1-4)GlcNAc(b1-2)[Gal(b1-4)GlcNAc(b1-3)Gal(b1-4)GlcNAc(b1-3)Gal(b1-4)GlcNAc(b1-6)]Man(a1-6)[Gal(b1-4)GlcNAc(b1-3)Gal(b1-4)GlcNAc(b1-3)Gal(b1-4)GlcNAc(b1-2)Man(a1-3)]Man(b1-4)GlcNAc(b1-4)[Fuc(a1-6)]GlcNAc
# Summary of the method: as §1
# [23] = target: Gal(b1-4)GlcNAc(b1-3)Gal(b1-4)GlcNAc(b1-3)Gal(b1-4)GlcNAc(b1-3)Gal(b1-4)GlcNAc(b1-3)Gal(b1-4)GlcNAc(b1-2)Man(a1-3)[Gal(b1-4)GlcNAc(b1-3)Gal(b1-4)GlcNAc(b1-3)Gal(b1-4)GlcNAc(b1-3)Gal(b1-4)GlcNAc(b1-3)Gal(b1-4)GlcNAc(b1-2)Man(a1-6)]Man(b1-4)GlcNAc(b1-4)[Fuc(a1-6)]GlcNAc
# Summary of the method: as §1
binder,measurement,setting,value
B1,glycan array binding signal (z-score),[1],-0.454
same,glycan array binding signal (z-score),[2],4.62
same,glycan array binding signal (z-score),[3],-0.109
same,glycan array binding signal (z-score),Fuc(a1-2)GlcNAc,-0.295
same,glycan array binding signal (z-score),[4],-0.303
same,glycan array binding signal (z-score),[5],3.07
same,glycan array binding signal (z-score),[6],2.66
same,glycan array binding signal (z-score),[7],3.15
same,glycan array binding signal (z-score),[8],0.306
same,glycan array binding signal (z-score),[9],2.81
same,glycan array binding signal (z-score),[10],0.244
same,glycan array binding signal (z-score),[11],-0.126
same,glycan array binding signal (z-score),[12],-0.242
same,glycan array binding signal (z-score),[13],-0.09
same,glycan array binding signal (z-score),[14],4.26
same,glycan array binding signal (z-score),Gal(a1-3)Gal(b1-3)GlcNAc,-0.213
same,glycan array binding signal (z-score),[15],-0.173
same,glycan array binding signal (z-score),Gal(a1-4)Gal(b1-4)GlcNAc,-0.114
same,glycan array binding signal (z-score),Gal(b1-2)Gal,-0.074
same,glycan array binding signal (z-score),Gal(b1-3)GalNAc(b1-3)Gal,-0.375
same,glycan array binding signal (z-score),[16],-0.291
same,glycan array binding signal (z-score),Gal(b1-3)GlcNAc(b1-2)Man,-0.119
same,glycan array binding signal (z-score),[17],0.092
same,glycan array binding signal (z-score),[18],-0.34
same,glycan array binding signal (z-score),[19],-0.205
same,glycan array binding signal (z-score),[20],2.87
same,glycan array binding signal (z-score),[21],-0.311
same,glycan array binding signal (z-score),[22],0.257
same,glycan array binding signal (z-score),[23],0.027
